Assay results: PubChem BioAssay AID1159580 (chemical genetic matrix, 2015)
Out of some 5,500 compounds screened, about 2,000 (36%) were called active. Another 18% or so got no clear call; they are omitted. Rule as the data show it: active = normalized growth mostly below about 0.91 (no sharp cut-off); inconclusive = no clear call, values can overlap the other calls; inactive = mostly above about 0.92. The list shows a part of the results.

Assay: chemical genetic growth profiling, strain panel (AID 1159580);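 also: tested at 20 µM; growth read once vehicle control cultures reached saturation at 30 °C; 1 = growth at the plate median or of vehicle wells; lower values mean less growth of the strain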
Conditions: growth OD

Measured: normalized growth

C=C[C@@H](C1=CC(=O)C(OC)=C(OC)C1=O)c1ccccc1
inactive: S. cerevisiae deletion strains, locus YKL009W, strain mrt4, active compounds read low 0.957 | S. cerevisiae deletion strains, locus YKL068W, active compounds read low 1 | S. cerevisiae deletion strains, locus YKL085W, strain MDH1 (second series), active compounds read low 0.936 | S. cerevisiae deletion strains, locus YKL085W, strain MDH1, active compounds read low 0.936 | S. cerevisiae deletion strains, locus YKR026C, strain gcn3, active compounds read low 0.945 | S. cerevisiae deletion strains, locus YKR091W, strain srl3, active compounds read low 0.95 | S. cerevisiae deletion strains, locus YLR058C, strain SHM2, active compounds read low 0.98 | S. cerevisiae deletion strains, locus YLR357W, strain rsc2, active compounds read low 0.901 | S. cerevisiae deletion strains, locus YLR384C, strain iki3, active compounds read low 0.982 | S. cerevisiae deletion strains, locus YML032C, strain rad52, active compounds read low 0.961 | S. cerevisiae deletion strains, locus YML120C, strain ndi1, active compounds read low 0.924 | S. cerevisiae deletion strains, locus YML124C, strain tub3, active compounds read low 0.981 | S. cerevisiae deletion strains, locus YNL250W, strain rad50, active compounds read low 0.916 | S. cerevisiae deletion strains, locus YNL298W, strain CLA4, active compounds read low 0.925 | S. cerevisiae deletion strains, locus YNL322C, strain KRE1 (second series), active compounds read low 0.911 | S. cerevisiae deletion strains, locus YNR049C, strain mso1, active compounds read low 0.986 | S. cerevisiae deletion strains, locus YNR052C, strain pop2, active compounds read low 0.983 | S. cerevisiae deletion strains, locus YOL147C, strain pex11, active compounds read low 0.959 | S. cerevisiae deletion strains, locus YOR001W, strain rrp6, active compounds read low 0.976 | S. cerevisiae deletion strains, locus YOR080W, strain dia2, active compounds read low 1.01 | S. cerevisiae deletion strains, locus YOR144C, strain elg1, active compounds read low 0.962 | S. cerevisiae deletion strains, locus YOR231W, strain MKK1, active compounds read low 0.93 | S. cerevisiae deletion strains, locus YOR290C, strain snf2, active compounds read low 0.911 | S. cerevisiae deletion strains, locus YPL078C, strain atp4, active compounds read low 0.954 | S. cerevisiae deletion strains, locus YPL106C, strain sse1, active compounds read low 0.984 | S. cerevisiae deletion strains, locus YPL256C, strain CLN2, active compounds read low 0.895 | S. cerevisiae deletion strains, locus YPR141C, strain kar3, active compounds read low 0.983
active: S. cerevisiae deletion strains, locus YKL160W, strain elf1, active compounds read low 0.401 | S. cerevisiae deletion strains, locus YKL190W, strain CNB1, active compounds read low 0.0937 | S. cerevisiae deletion strains, locus YKR001C, strain vps1, active compounds read low 0.158 | S. cerevisiae deletion strains, locus YLL001W, strain dnm1, active compounds read low 0.794 | S. cerevisiae deletion strains, locus YLL026W, active compounds read low 0.679 | S. cerevisiae deletion strains, locus YLL041C, strain sdh2, active compounds read low 0.811 | S. cerevisiae deletion strains, locus YLR027C, strain aat2, active compounds read low 0.448 | S. cerevisiae deletion strains, locus YLR039C, strain RIC1, active compounds read low 0.361 | S. cerevisiae deletion strains, locus YLR102C, strain apc9, active compounds read low 0.515 | S. cerevisiae deletion strains, locus YLR113W, strain HOG1, active compounds read low 0.719 | S. cerevisiae deletion strains, locus YLR221C, strain rsa3, active compounds read low 0.363 | S. cerevisiae deletion strains, locus YLR258W, strain gsy2, active compounds read low 0.561 | S. cerevisiae deletion strains, locus YLR262C, strain YPT6 (second series), active compounds read low 0.17 | S. cerevisiae deletion strains, locus YLR262C, strain YPT6, active compounds read low 0.195 | S. cerevisiae deletion strains, locus YLR268W, strain sec22, active compounds read low 0.193 | S. cerevisiae deletion strains, locus YLR320W, strain mms22, active compounds read low 0.219 | S. cerevisiae deletion strains, locus YLR342W, strain FKS1 (second series), active compounds read low 0.331 | S. cerevisiae deletion strains, locus YLR342W, strain FKS1, active compounds read low 0.72 | S. cerevisiae deletion strains, locus YLR370C, strain arc18, active compounds read low 0.811 | S. cerevisiae deletion strains, locus YLR371W, strain rom2, active compounds read low 0.285 | S. cerevisiae deletion strains, locus YLR418C, strain cdc73, active compounds read low 0.141 | S. cerevisiae deletion strains, locus YML016C, strain PPZ1, active compounds read low 0.292 | S. cerevisiae deletion strains, locus YMR058W, strain fet3, active compounds read low 0.612 | S. cerevisiae deletion strains, locus YMR078C, strain ctf18, active compounds read low 0.381 | S. cerevisiae deletion strains, locus YMR125W, strain sto1, active compounds read low 0.284 | S. cerevisiae deletion strains, locus YMR129W, active compounds read low 0.659 | S. cerevisiae deletion strains, locus YMR205C, strain PFK2, active compounds read low 0.689 | S. cerevisiae deletion strains, locus YMR223W, strain ubp8, active compounds read low 0.493 | S. cerevisiae deletion strains, locus YMR231W, strain pep5, active compounds read low 0.529 | S. cerevisiae deletion strains, locus YMR307W, strain GAS1, active compounds read low 0.224 | S. cerevisiae deletion strains, locus YNL067W, strain RPL9B, active compounds read low 0.67 | S. cerevisiae deletion strains, locus YNL071W, strain lat1, active compounds read low 0.0795 | S. cerevisiae deletion strains, locus YNL183C, strain NPR1, active compounds read low 0.799 | S. cerevisiae deletion strains, locus YNL209W, strain ssb2, active compounds read low 0.748 | S. cerevisiae deletion strains, locus YNL233W, strain BNI4, active compounds read low 0.121 | S. cerevisiae deletion strains, locus YNL248C, strain rpa49, active compounds read low 0.403 | S. cerevisiae deletion strains, locus YNL271C, strain bni1, active compounds read low 0.88 | S. cerevisiae deletion strains, locus YNL307C, strain MCK1, active compounds read low 0.0762 | S. cerevisiae deletion strains, locus YNL322C, strain KRE1, active compounds read low 0.835 | S. cerevisiae deletion strains, locus YOL012C, strain htz1 0.17 | S. cerevisiae deletion strains, locus YOR061W, strain CKA2, active compounds read low 0.829 | S. cerevisiae deletion strains, locus YOR069W, strain VPS5, active compounds read low 0.314 | S. cerevisiae deletion strains, locus YOR070C, strain gyp1, active compounds read low 0.487 | S. cerevisiae deletion strains, locus YOR083W, strain WHI5, active compounds read low 0.554 | S. cerevisiae deletion strains, locus YOR106W, strain vam3, active compounds read low 0.297 | S. cerevisiae deletion strains, locus YOR136W, strain idh2, active compounds read low 0.675 | S. cerevisiae deletion strains, locus YOR184W, strain ser1, active compounds read low 0.15 | S. cerevisiae deletion strains, locus YOR265W, strain rbl2, active compounds read low 0.686 | S. cerevisiae deletion strains, locus YOR270C, strain vph1, active compounds read low 0.616 | S. cerevisiae deletion strains, locus YOR316C, strain cot1, active compounds read low 0.833 | S. cerevisiae deletion strains, locus YPL051W, strain arl3, active compounds read low 0.384 | S. cerevisiae deletion strains, locus YPL240C, strain hsp82, active compounds read low 0.625 | S. cerevisiae deletion strains, locus YPL241C, strain CIN2, active compounds read low 0.523 | S. cerevisiae deletion strains, locus YPR119W, strain clb2, active compounds read low 0.615 | S. cerevisiae deletion strains, locus YPR163C, strain tif3, active compounds read low 0.151 | S. cerevisiae deletion strains, locus YPR167C, strain met16, active compounds read low 0.456 | S. cerevisiae deletion strains, strain wtn01, active compounds read low 0.196 | S. cerevisiae strains, strain wild type, active compounds read low 0.114
